# The list is not random: actives were taken first. Their share in the collection is about 7%.
# ADAM17 inh – inhibitors of human ADAM17 | P78536 | 370,000 tested, 0.83% active | recombinant ADAM17, EDANS/DABCYL FRET peptide cleavage | inhibition, % at 6.95 µM;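 active = inhibition above the mean of compounds lying between control limits plus 3 SD, set per campaign, cut at about 8.5% in these data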
# Target sequence (P78536 215-824 limits assumed): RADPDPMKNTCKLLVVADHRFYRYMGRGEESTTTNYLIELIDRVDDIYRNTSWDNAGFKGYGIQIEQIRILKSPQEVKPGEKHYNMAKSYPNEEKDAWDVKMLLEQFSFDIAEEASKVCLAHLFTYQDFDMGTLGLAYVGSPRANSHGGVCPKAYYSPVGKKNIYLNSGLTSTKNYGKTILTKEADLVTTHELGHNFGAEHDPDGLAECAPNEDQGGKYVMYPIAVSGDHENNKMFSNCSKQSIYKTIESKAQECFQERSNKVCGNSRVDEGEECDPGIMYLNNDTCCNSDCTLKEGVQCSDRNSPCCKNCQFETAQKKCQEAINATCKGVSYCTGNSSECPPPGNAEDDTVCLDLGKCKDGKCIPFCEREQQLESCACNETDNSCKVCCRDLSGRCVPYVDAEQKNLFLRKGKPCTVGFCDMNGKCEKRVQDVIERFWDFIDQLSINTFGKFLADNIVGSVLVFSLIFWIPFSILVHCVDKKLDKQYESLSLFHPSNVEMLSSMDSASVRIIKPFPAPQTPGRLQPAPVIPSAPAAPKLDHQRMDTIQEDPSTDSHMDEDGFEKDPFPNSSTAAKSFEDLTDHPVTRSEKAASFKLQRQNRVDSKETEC
# rCAG RNA binder – r(CAG) repeat RNA binding; 370,000 tested, 1.3% active; inhibition, % at 3 µM; TO-PRO-1 dye displacement fluorescence; AID 651821;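 active = inhibition above the plate cutoff, the mean of all test compounds on that plate plus 3 SD, cut at about 35% in these data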;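 note: higher means more dye released from RNA so lower well fluorescence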
# NR3A LBD binder – NR3A (human) ligand-binding domain modulation | NR3A LBD differential scanning fluorimetry, Tm shift; 0% = protein alone, 100% = glycine-bound protein | Tm shift relative to glycine control, % at 25 µM | 340,000 tested, 2.5% active;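 active = melting temperature shift of at least 10% of the positive control shift, at one fixed dose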
# ADAM10 inh – inhibits human ADAM10 | inhibition, % at 7 µM | O14672 | 370,000 tested, 0.62% active | recombinant ADAM10, EDANS/DABCYL FRET peptide cleavage, 3 h;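 active = inhibition above a per-campaign cutoff equal to the mean of compounds falling between control-based bounds plus 3 SD, cut at about 20% in these data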
# AHR act – activators of human aryl hydrocarbon receptor. P35869. AHR-responsive luciferase reporter cells, luminescence. activation, % at 5 µM. 320,000 tested, 2.5% active. AID 2796; in the data active = activation above about 47%
# KLK7 zymogen act – activators of human kallikrein-7 zymogen. purified proKLK7, EDANS-DABCYL substrate fluorescence; 100% is mature enzyme control, 0% vehicle. activation, % at 7 µM. 370,000 tested, 0.9% active. AID 652039;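 active = activation above the mean of all tested compounds plus 3 SD, computed per campaign excluding outliers beyond control limits, cut at about 13% in these data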
# rCAG binder conf – r(CAG) RNA repeat binding, confirmation; TO-PRO-1 dye displacement fluorescence; AID 652065; shares compounds with rCAG RNA binder; 4,300 tested, 70% active; inhibition, % at 3 µM;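 active = inhibition above a per-plate cutoff, the mean inhibition of sample wells plus 3 SD, cut at about 35% in these data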;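 note: loss of TO-PRO-1 fluorescence as compound displaces dye from 1x1 AA loop RNA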
# dCAG dye counter – disrupts DNA CAG TO-PRO-1 complex, flagging rCAG hits; shares compounds with rCAG RNA binder; d(CAG) DNA oligo TO-PRO-1 dye displacement, fluorescence; inhibition, % at 3 µM; 4,300 tested, 94% active; AID 652068;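 active = inhibition above its plate's cutoff, the mean test-well inhibition plus 3 SD, cut at about 4.8% in these data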;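 note: hits displace the dye from DNA and so lower well fluorescence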
# Numbers stand for hits; - = inactive; . = not tested or not shown.
SMILES,ADAM17 inh,rCAG RNA binder,NR3A LBD binder,ADAM10 inh,AHR act,KLK7 zymogen act,rCAG binder conf,dCAG dye counter
O=C(O)C/C(=C\c1cccc(NC(=O)c2ccccc2Cl)c1)c1nc2ccccc2s1,-,53.5,-,-,-,-,56.9,24.1
O=C(O)CC1S/C(=N/N=C/c2ccc(-c3ccc(Cl)cc3[N+](=O)[O-])o2)NC1=O (stereo not given),-,43,-,-,-,-,-,6.6
CS(=O)(=O)c1ccccc1C(=O)Nc1cc(Cl)ccc1-n1cncn1,-,-,-,-,-,-,.,.
COc1ccc(NC(=O)CSc2nnc(NC(C)=O)s2)c([N+](=O)[O-])c1,-,55.3,-,-,-,-,-,-
CN(C)c1ccc(C#Cc2ccc3cc(CCO)oc(=O)c3c2)cc1,.,.,-,.,-,.,.,.
CCCc1nc2nc(C)c(NS(=O)(=O)c3ccc(C4CCCCC4)cc3)c(=O)n2[nH]1,-,59,-,-,-,-,62,16
O=C(CSC1=NS(=O)(=O)c2cc(Cl)ccc2N1)Nc1cccc(F)c1,-,60.2,19.5,-,-,-,41.7,11.6
COc1ccc(C(=O)COC(=O)C2CCN(c3ccc(C(F)(F)F)cn3)CC2)c(OC)c1,-,-,-,-,.,-,.,.
CC(=O)N1CCOCCOCCN(C(C)=O)CCOCC1,-,-,-,-,-,-,.,.
COc1ccc(-c2cc(-c3ccccc3)nc(SC(C)C(=O)O)c2C#N)cc1 (stereo not given),-,71,-,-,-,-,76,38
O=C(O)c1cccc(N2C(=O)/C(=C/c3ccc(SCc4ccc(Cl)cc4)o3)SC2=S)c1,-,66.7,14.8,-,.,-,87.8,60.6
O=C(Nc1c(C(=O)O)[nH]c2ccc(F)cc12)c1cccc(C(F)(F)F)c1,-,63.0,12.5,-,-,-,38.8,8.8
COc1ccc(NC(=O)c2ccc(NC(=O)c3ccco3)cc2)c(OC)c1,-,-,-,-,-,-,.,.
COc1ccccc1/C=C/C=c1\sc2nc(=O)c(Cc3ccccc3)nn2c1=O,-,40.4,-,-,-,-,49.9,21.5
CCCSc1nnc(NC(=O)CSc2nc3[nH]c(=O)cc(O)c3s2)s1,-,37,-,-,-,-,-,7.8
O=C(OCc1ccccc1F)c1cc(S(=O)(=O)N2CCCCC2)ccc1N1CCOCC1,-,-,.,-,.,-,.,.
CCCCC(NC(=O)Cc1c(C)c2cc3c(-c4ccccc4)coc3c(C)c2oc1=O)C(=O)O (stereo not given),-,37,-,-,-,-,65,24
COc1ccc(OC)c(-c2nnc3n2N=C(c2ccc(OC)c(OC)c2)CS3)c1,-,-,-,-,-,-,.,.
COc1ccc(N2C(=O)CSC23C(=O)N2CCCc4cccc3c42)cc1 (stereo not given),-,-,-,-,-,-,.,.
COc1cccc(NC(=O)Nc2nc(SC(C)(C)C)ns2)c1,-,73.8,40.2,-,-,-,41.0,32.5
CCCCNC(=O)CSc1nc2c(sc(=S)n2-c2cc(Cl)ccc2OC)c(=O)[nH]1,-,44,-,-,-,-,43,12
COC(=O)[C@]12C[C@H](CC(=O)NCc3ccc(C)o3)C(=O)N(Cc3ccc(Cl)cc3Cl)C1=C[C@H](C(C)C)O[C@@H]2C1CC1,-,-,.,-,.,-,.,.
CC(=O)Nc1ccc(S(=O)(=O)Nc2nc3ccccc3nc2Nc2ccc(S(N)(=O)=O)cc2)cc1,-,52.2,26.8,-,-,-,35.3,8.3
COc1ccc(-c2cc(=O)oc3c(C)c(OCc4nn[nH]n4)ccc23)cc1,-,39.1,-,-,-,-,-,5.7
CC(C)(C)OC(=O)N1CCC(N[C@@H](Cc2ccccc2)C(=O)NCC(c2ccccc2)c2ccccc2)(C(=O)NC2CCCCC2)CC1,-,.,.,-,.,.,.,.
COc1ccccc1N(CC(=O)N/N=C/c1ccc(C(=O)O)cc1)S(=O)(=O)c1ccc(C)cc1,-,-,-,-,-,-,.,.

# Source: PubChem BioAssay
